Among the data in PubChem BioAssay (Tox21) are Potency, outcome and max activation values, retold here.

Structures are written as SMILES. “And” between values parts separate entries of the source, which are not always exact repeats. Equal entries are not always repeated. Records with an inconclusive call do not appear. The source made the active and inactive calls. Unless noted, calls follow the shape of the dose curve; as a rule, active = well fitted curve in the direction sought with a large enough effect in the repeat runs; inconclusive = weak or mixed curves; inactive = no such curve, though single readings can be large; an effect the other way counts as inactive or inconclusive.

Assay [1] can be described thus: qHTS assay to identify small molecule agonists of the estrogen receptor alpha (ER-alpha) signaling pathway in the presence of an antagonist - cell viability counter screen (AID 1259386).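 Also: series mostly up to about 92 µM; cells exposed to compounds for 22 h at 37 °C before the viability read; nearly all actives have a fitted effect of over 30% in size.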 The method, boiled down:
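Using estrogen-depleted VM7Luc4E2 cells, the 15-concentration compound series was applied together with 10.0nM ICI-182,780 and incubated 22hr at 37C/5% CO2. Cell viability was then scored by CellTiter-Fluor.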
(In general: qHTS replaces the single test concentration by a dilution series.)

Assay [2] in a line: qHTS assay to identify small molecule antagonists of the TGF-beta/Smad signaling pathway - cell viability counter screen (AID 1346824). Also: nearly all actives have a fitted effect of over 50% in size. Also: potency is read from the fitted curve at half-maximal effect. The method, boiled down: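 Cytotoxicity counter-screen run in the same wells as the beta-lactamase Smad reporter read: CellTiter-Glo luminescence after 30 min at room temperature. HEK 293T SBE-bla cells had 5 hr compound exposure at 37 C with TGF-beta1 (0.25 ng/mL stock).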

Assay [3] can be described thus: qHTS assay to identify small molecule agonists of the TGF-beta/Smad signaling pathway - cell viability counter screen (AID 1346829). Also: nearly all actives have a fitted effect of over 45% in size. Also: potency is read from the fitted curve at half-maximal effect. The essentials:
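CellTiter-Glo luminescence readout; SBE-bla HEK 293T cells, overnight plating, compound 5 hr at 37 C/5% CO2, then bla substrate 2 hr RT, then CellTiter-Glo 30 min RT.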

The nature of assay [4]: qHTS assay to identify small molecule agonists of the TGF-beta/Smad signaling pathway (AID 1346859; active = well fitted activation curve with a large enough effect in the signal ratio in the repeat runs, not every such curve was filed as active; the % refers to the signal ratio; also: series mostly up to about 77 µM). The essentials:
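Stable Smad binding element-beta-lactamase HEK 293T cells; 5 hr compound exposure at 37 C under 5% CO2; 2 hr room-temperature substrate step; fluorescence excited at 405 nm, collected at 460 nm and 530 nm.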

The nature of assay [5]: Human pregnane X receptor (PXR) small molecule agonists, qHTS cell viability counter screen (AID 1346977). Also: nearly all actives have a fitted effect of over 50% in size. Also: potency is read from the fitted curve at half-maximal effect. The method, boiled down: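 Readout is CellTiter-Fluor fluorescence from PXR-Luc HepG2 cells. Plated cells rested 5hr, then were treated with compounds for 24hr at 37C and 5% CO2, with reagent present during the last hour.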
Assay [6] in a line: Caspase-3/7 induction in CHO-K1 cells by small molecules, qHTS assay (AID 1346980). Also: nearly all actives have a fitted effect of over 15% in size. Also: potency is read from the fitted curve at half-maximal effect. The essentials:
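Luminescent Caspase-Glo 3/7 read (30min, room temperature) quantified apoptosis induction. Cells were wild-type CHO-K1, treated with compound for 17hr at 37 C and 5% CO2.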

Assay [7] can be described thus: Caspase-3/7 induction in HepG2 cells by small molecules, qHTS cell viability counter screen (AID 1346981). Also: nearly all actives have a fitted effect of over 30% in size. Also: potency is read from the fitted curve at half-maximal effect. The method, boiled down: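 After a 5-hr attachment period at 37 C and 5% CO2, wild-type HepG2 cells received compounds in DMSO. Sixteen hours later CellTiter-Fluor was dispensed and the fluorescent signal quantified after a further hour.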
Assay [8] deals with Nuclear receptor subfamily 1 group I member 2 (Homo sapiens) (UniProt O75469). Kind of assay: Human pregnane X receptor (PXR) small molecule agonists, qHTS assay (AID 1346982). Also: nearly all actives have a fitted effect of over 35% in size. Also: potency is read from the fitted curve at half-maximal effect. The essentials: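 Tox21 qHTS; PXR-Luc HepG2; compounds pinned from DMSO; 24 hr, 37 C; ONE-Glo luciferase detection, 30 min room temperature.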
In assay [9] the target is Nuclear receptor subfamily 1 group I member 2 (Rattus norvegicus) (UniProt Q9R1A7). The assay can be described thus: Rat pregnane X receptor (rPXR) activation by small molecules, qHTS assay (AID 1346983). Also: nearly all actives have a fitted effect of over 20% in size. Also: potency is read from the fitted curve at half-maximal effect. As to conditions: rPXR luciferase reporter cells, One-Glo luminescence, 24 h; max activation: active compounds read high. The essentials: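 Luminescent readout (One-Glo luciferase, 30 min room temperature) followed 24 hr compound treatment at 37 C of rPXR cells plated 2,000 per well and preincubated 5hr; qHTS format with compounds delivered in DMSO.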

Assay [10] addresses Nuclear receptor subfamily 1 group I member 2 (Homo sapiens) (UniProt O75469). The assay can be described thus: CYP3A4 induction through human pregnane X receptor (PXR) by small molecules, qHTS assay (AID 1346984). Also: nearly all actives have a fitted effect of over 40% in size. The method, boiled down: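 Cells (DPX-2; HepG2 with PXR element plus CYP3A4-promoter luciferase) settled 5hr, then were treated 24hr at 37C. A 3hr, 3uM-final Luciferin-IPA step preceded luminescence measurement with One-Glo.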

The target is the same in assay [11]. The assay can be described thus: Human pregnane X receptor (PXR) activation by small molecules, qHTS assay (AID 1346985). Also: nearly all actives have a fitted effect of over 40% in size. Also: potency is read from the fitted curve at half-maximal effect. The essentials:
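DPX-2 cells (HepG2 co-transfected with a PXR response element and a CYP3A4-promoter luciferase construct) were seeded at 2,000 per well, rested 5 hr at 37C, then exposed to DMSO-dissolved compounds for 24 hr. Activation was read as luciferase luminescence.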

The target in assay [12] is Acetylcholinesterase (Homo sapiens) (UniProt P22303). The assay can be described thus: Acetylcholinesterase (AChE) small molecule antagonists: colormetric cell-based qHTS assay (AID 1347395; calls by dose curve; also: nearly all actives have a fitted effect of over 30% in size; also: potency is read from the fitted curve at half-maximal effect). The essentials:
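Neuroblastoma line SH-SY5Y supplied the enzyme; cells were preincubated with compound for 30 min at 37 C and 5% CO2. Acetylthiocholine with DTNB was then added for 90 min at 37 C, and thiocholine was measured by colour.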

Assay [13] concerns the target Progesterone receptor (Homo sapiens) (UniProt P06401). Kind of assay: qHTS assay to identify small molecule agonists of the progesterone receptor (PR) signaling pathway (AID 1346784; calls by dose curve; also: nearly all actives have a fitted effect of over 30% in size). The essentials:
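Using charcoal-stripped serum (2%) to limit endogenous steroids, PR-UAS-bla HEK 293T cells received compounds for 16 hr at 37C after 6 hr plating; beta-lactamase FRET fluorescence was recorded following 2 hr substrate loading at room temperature.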

The target is the same in assay [14]. The assay can be described thus: qHTS assay to identify small molecule antagonists of the progesterone receptor (PR) signaling pathway (AID 1346795; active = well fitted inhibition curve with a large enough effect in the signal ratio in the repeat runs, not every such curve was filed as active; the % refers to the signal ratio; also: potency is read from the fitted curve at half-maximal effect). The essentials:
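Inhibition of R5020-induced (1 nM final) beta-lactamase reporter signal in PR-UAS-bla HEK293T cells was scored by FRET fluorescence after overnight (16 hr) compound treatment.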

Assay [15] can be described thus: qHTS assay to identify small molecule antagonists of the progesterone receptor (PR) signaling pathway - cell viability counter screen (AID 1346798). Also: nearly all actives have a fitted effect of over 50% in size. Also: potency is read from the fitted curve at half-maximal effect. The method, boiled down: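 ATP content as viability readout: CellTiter-Glo luminescence, 30 min room temperature, in PR-UAS-bla HEK293T cells after 16 hr compound/R5020 treatment at 37C and 5% CO2.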
A short description of assay [16]: qHTS assay to identify small molecule agonists of the progesterone receptor (PR) signaling pathway - cell viability counter screen (AID 1346799; calls by dose curve; also: nearly all actives have a fitted effect of over 45% in size; also: potency is read from the fitted curve at half-maximal effect). The essentials:
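Cytotoxicity in PR-bla HEK293T cells: 16 h compound, 37C; CellTiter-Glo added post-FRET read; luminescence after 30 min RT.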

Assay [17] concerns the target Thyrotropin-releasing hormone receptor (Homo sapiens) (UniProt P34981). Kind of assay: qHTS assay to identify small molecule antagonists of the thyrotropin-releasing hormone receptor (TRHR) signaling pathway (AID 1346877; active = well fitted inhibition curve with a large enough effect in the repeat runs, not every such curve was filed as active; also: series mostly up to about 51 µM). The essentials:
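Calcium signal in dye-loaded TRHR/HEK293 cells; compounds added 5 min before TRH (1 nM final); fluorescence monitored 3 min at 1 s steps.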

For assay [18] the target is unchanged. The assay can be described thus: qHTS assay to identify small molecule agonists of the thyrotropin-releasing hormone receptor (TRHR) signaling pathway (AID 1346891; calls by dose curve;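 also: HEK293 cells expressing TRHR with calcium dye readout; series mostly up to about 58 µM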). The method, boiled down:
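In 1536-format, 1500 TRHR-Hek293 cells per well grew 18 h, took up calcium dye for 2 h at 37 °C, received compound, and were read kinetically; 15-point titrations, triplicates.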

Assay [19] can be described thus: Caspase-3/7 induction in HepG2 cells by small molecules, qHTS assay (AID 1346978). Also: nearly all actives have a fitted effect of over 15% in size. Also: potency is read from the fitted curve at half-maximal effect. The essentials:
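Caspase-3/7 induction was measured by Caspase-Glo 3/7 luminescence (30 min, room temperature) after a 17 hr compound exposure of wild-type HepG2 cells seeded at 2,000 per well and pre-incubated 5 hr.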

Assay [20] in a line: Caspase-3/7 induction in CHO-K1 cells by small molecules, qHTS cell viability counter screen (AID 1346979). Also: nearly all actives have a fitted effect of over 35% in size. Also: potency is read from the fitted curve at half-maximal effect. The essentials:
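To flag cytotoxic compounds, treated CHO-K1 wild-type cells were given CellTiter-Fluor at 16hr and read fluorescently after 1hr at 37C; the caspase-3/7 luminescence was measured in these same wells.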
% is scaled to controls: 0 for no effect and ±100 for the full control effect.

Progesterone receptor (Homo sapiens), sequence (P06401 whole entry, looked up): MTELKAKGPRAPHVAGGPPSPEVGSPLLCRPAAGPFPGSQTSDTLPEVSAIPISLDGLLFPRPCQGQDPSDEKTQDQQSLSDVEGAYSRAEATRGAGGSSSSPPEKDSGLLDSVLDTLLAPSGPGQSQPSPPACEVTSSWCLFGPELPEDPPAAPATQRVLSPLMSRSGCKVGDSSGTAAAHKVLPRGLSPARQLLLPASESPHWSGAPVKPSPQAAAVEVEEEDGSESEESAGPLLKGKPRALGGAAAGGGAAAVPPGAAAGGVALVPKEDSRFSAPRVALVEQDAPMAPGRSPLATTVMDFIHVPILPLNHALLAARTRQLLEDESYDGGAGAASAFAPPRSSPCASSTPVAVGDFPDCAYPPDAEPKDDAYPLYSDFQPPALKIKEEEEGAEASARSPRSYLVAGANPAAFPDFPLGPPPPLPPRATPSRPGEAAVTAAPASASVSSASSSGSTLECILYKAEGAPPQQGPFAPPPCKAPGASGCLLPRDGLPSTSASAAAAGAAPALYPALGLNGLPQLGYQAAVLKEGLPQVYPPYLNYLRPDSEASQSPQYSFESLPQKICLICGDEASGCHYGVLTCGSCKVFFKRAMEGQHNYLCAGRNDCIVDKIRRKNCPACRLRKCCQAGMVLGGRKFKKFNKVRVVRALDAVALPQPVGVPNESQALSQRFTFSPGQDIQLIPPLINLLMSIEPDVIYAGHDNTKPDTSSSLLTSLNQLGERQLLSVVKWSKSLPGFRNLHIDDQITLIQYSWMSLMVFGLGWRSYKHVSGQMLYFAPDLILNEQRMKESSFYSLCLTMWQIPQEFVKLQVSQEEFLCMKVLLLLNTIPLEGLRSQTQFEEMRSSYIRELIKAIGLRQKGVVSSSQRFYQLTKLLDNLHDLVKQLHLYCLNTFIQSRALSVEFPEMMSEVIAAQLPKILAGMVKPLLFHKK
Nuclear receptor subfamily 1 group I member 2 (Homo sapiens), sequence (O75469 whole entry, looked up): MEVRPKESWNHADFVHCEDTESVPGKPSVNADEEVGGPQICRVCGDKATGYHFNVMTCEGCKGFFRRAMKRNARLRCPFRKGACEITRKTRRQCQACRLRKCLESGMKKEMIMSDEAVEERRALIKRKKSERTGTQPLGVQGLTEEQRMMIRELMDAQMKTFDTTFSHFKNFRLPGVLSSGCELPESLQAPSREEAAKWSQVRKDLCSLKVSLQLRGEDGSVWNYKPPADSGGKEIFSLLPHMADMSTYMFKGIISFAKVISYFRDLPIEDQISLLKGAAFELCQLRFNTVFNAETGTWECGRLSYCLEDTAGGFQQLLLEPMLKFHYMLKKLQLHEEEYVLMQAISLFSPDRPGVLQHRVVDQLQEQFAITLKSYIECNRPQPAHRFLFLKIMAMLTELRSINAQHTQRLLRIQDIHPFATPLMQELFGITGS
Acetylcholinesterase (Homo sapiens), sequence (P22303 whole entry, looked up): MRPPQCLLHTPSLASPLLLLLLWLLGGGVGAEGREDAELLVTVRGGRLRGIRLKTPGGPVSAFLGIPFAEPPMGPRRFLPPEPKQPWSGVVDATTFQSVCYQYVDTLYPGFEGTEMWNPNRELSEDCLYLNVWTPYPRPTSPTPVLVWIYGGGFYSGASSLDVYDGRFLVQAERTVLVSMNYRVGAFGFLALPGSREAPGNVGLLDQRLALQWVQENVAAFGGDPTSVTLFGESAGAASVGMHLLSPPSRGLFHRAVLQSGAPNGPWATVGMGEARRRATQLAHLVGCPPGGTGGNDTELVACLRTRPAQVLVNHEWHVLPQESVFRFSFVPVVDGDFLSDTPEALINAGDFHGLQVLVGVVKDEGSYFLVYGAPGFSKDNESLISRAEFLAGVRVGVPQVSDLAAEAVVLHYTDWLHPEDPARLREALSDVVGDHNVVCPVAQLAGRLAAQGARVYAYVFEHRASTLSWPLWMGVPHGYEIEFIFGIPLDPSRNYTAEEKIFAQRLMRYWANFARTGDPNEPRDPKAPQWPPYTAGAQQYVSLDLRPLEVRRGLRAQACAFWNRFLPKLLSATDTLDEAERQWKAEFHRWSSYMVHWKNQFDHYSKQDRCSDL
Nuclear receptor subfamily 1 group I member 2 (Rattus norvegicus), sequence (Q9R1A7 whole entry, looked up): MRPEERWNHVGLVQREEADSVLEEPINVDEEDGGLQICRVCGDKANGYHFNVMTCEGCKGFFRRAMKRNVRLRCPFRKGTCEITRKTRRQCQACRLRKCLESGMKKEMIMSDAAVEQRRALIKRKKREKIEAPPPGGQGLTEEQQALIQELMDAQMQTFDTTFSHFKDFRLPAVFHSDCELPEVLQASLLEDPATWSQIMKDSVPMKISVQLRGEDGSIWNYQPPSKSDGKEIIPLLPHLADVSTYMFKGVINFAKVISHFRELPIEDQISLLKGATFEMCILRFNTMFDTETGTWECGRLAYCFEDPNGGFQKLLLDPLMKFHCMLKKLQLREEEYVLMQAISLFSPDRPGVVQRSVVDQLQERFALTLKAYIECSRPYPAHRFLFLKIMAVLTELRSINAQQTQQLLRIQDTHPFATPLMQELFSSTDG
Thyrotropin-releasing hormone receptor (Homo sapiens), sequence (P34981 whole entry, looked up): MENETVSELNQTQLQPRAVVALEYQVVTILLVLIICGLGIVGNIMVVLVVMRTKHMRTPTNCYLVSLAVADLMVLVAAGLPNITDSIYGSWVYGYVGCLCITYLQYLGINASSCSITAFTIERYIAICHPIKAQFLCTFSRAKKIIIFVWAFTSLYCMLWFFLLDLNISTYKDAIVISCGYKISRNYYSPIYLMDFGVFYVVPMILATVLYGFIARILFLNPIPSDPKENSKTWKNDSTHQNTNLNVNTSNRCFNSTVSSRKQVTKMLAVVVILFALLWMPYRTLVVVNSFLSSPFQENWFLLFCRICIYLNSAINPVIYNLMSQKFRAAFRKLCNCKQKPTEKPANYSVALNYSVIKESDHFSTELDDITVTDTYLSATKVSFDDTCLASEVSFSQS

`CC[C@]1(O)CC[C@H]2[C@@H]3CCC4=CCCC[C@@H]4[C@H]3CC[C@@]21C`: the Potency entry in assay [1], in assay [2], in assay [3], in [5], in assay [6] and in assay [7] was “inactive” throughout. The Potency entry in [10] and in assay [12] was “inactive” in each case. Moreover, the molecule was classed as inactive in assay [4]. For the same molecule, the values for the Potency in assay [8], in assay [9] and in [11] were 23.7 µM (active), 14.1 µM (active) and 8.91 µM (active), respectively.
`CC(C)=CCN1CC[C@@]2(C)c3cc(O)ccc3C[C@@H]1[C@@H]2C`: the Potency entry in assay [13], in assay [14], in [15], in [16], in [2] and in assay [3] was “inactive” in each case. For the same molecule, the Potency entry in assay [17], in assay [18], in assay [19], in assay [20], in assay [6] and in [7] was “inactive” in each case. In assay [8], the Potency entry was “inactive”. Also, the result in assay [4] was inactive. In addition, the Potency in assay [5] was 17 µM (active); in assay [12], 31.2 µM (active).
In the case of `C[C@H]1[C@H](c2ccc(Cl)cc2)SC(=O)N1C(=O)NC1CCCCC1`, the Potency result in assay [13], in assay [3], in assay [17], in [18], in assay [19] and in assay [6] was “inactive” throughout. The Potency entry in [7] and in [12] was “inactive” each time. Further, the Potency is 13.7 µM (active) in assay [14] and 6.86 µM (active) in assay [8].
Consider `O=C1C[C@@H]2OCC=C3CN4CC[C@]56c7ccccc7N1[C@H]5[C@H]2[C@H]3C[C@H]46`, for which the Potency result in [13], in assay [14], in [2], in assay [3], in assay [18] and in assay [19] was “inactive” each time. Moreover, the Potency result in [6] was “inactive”. Further, the result in assay [4] was inactive.
For `NC(=O)C(Cl)Cl`, the Potency entry in assay [13], in [14], in assay [15], in [16], in [2] and in assay [3] was “inactive” each time. In addition, the Potency result in [17], in assay [18], in [5], in assay [19], in assay [6] and in [7] was “inactive” in each case. The Potency result in assay [8] and in [12] was “inactive” throughout. The molecule was called inactive in assay [4].
With `CCCCCCC[CH2][Sn]([Cl])([Cl])[CH2]CCCCCCC`, the Potency entry in [2], in assay [3], in [17], in assay [18], in assay [7] and in [12] was “inactive” each time. The outcome in assay [4] was inactive. The Potency in assay [20] was 54.4 µM (active); in assay [6], 68.5 µM (active).
As to `CNC(=O)O/N=C(\C)C(C)S(C)(=O)=O` (configuration not stated), the Potency result in [13], in assay [2], in assay [3], in assay [5], in [19] and in assay [6] was “inactive” each time. Also, the Potency result in [7] is “inactive”. Further, in assay [4], the molecule was classed as inactive. For the same molecule, in [12], the Potency is 355 µM (active).
As for `CCN(CC)CCc1c[nH]c2ccccc12`, the Potency in [15] was 90.4 µM (active). The Potency entry in assay [2], in [18], in assay [19], in [20], in assay [6] and in [7] was “inactive” each time. Moreover, the Potency result in assay [8] and in assay [12] was “inactive” each time. In addition, the molecule was classed as inactive in assay [4].
Regarding `ClC1=C(Cl)[C@]2(Cl)[C@@H]3[C@H]4C[C@H]([C@@H]5O[C@H]45)[C@@H]3[C@@]1(Cl)C2(Cl)Cl`, the Potency result in [13], in assay [2], in [3], in [17], in assay [18] and in [19] was “inactive” each time. Also, the Potency result in assay [6], in assay [7], in [10] and in assay [12] was “inactive” each time. Also, the call in assay [4] was inactive. The Potency was 5.44 µM (active) in [8] and 25.1 µM (active) in [11].
Consider `N#Cc1sc2c(=O)c3ccccc3c(=O)c=2sc1C#N`, for which the Potency in assay [15] was 30.6 µM (active); in assay [16], 30.6 µM (active); in [2] it was 49 µM (active); in assay [5] it was 9.69 µM (active); in assay [7] it was 21.7 µM (active); in assay [8], 2.73 µM (active). For the same molecule, the Potency in assay [12] was 44.8 µM (active). The Potency entry in assay [18], in assay [19] and in assay [6] was “inactive” each time.
`[O]=[Cr](=[O])([OH])[O][Cr](=[O])(=[O])[OH]`: the Potency entry in [15], in assay [16], in assay [6], in assay [10], in [11] and in assay [12] was “inactive” each time. The Potency in assay [2] was 27.8 µM (active) and 24.5 µM (active); in assay [3] it was 24.8 µM (active) and 24.5 µM (active); in assay [5], 8.71 µM (active) and 6.1 µM (active); in [19] it was 9.78 µM (active) and 13.7 µM (active); in [20] it was 7.77 µM (active) and 15.3 µM (active); in assay [7] it was 5.5 µM (active) and 4.85 µM (active). Also, the Potency in assay [8] is 8.71 µM (active) and 9.67 µM (active). In addition, the call in assay [4] was inactive. For the same molecule, the max activation in assay [9] was -13.2% (inactive) and 6.2% (inactive).
